This is an account of results in PubChem BioAssay (NCATS).

Inconclusive results are not listed. Calls of active or inactive are those of the source. Calls come from the whole dose curve; as a rule, active = well fitted cell-killing curve with a large enough effect; inconclusive = small, poorly fitted or top-dose-only effect; inactive = flat fitted curve, though single readings scatter.
Potency is the fitted concentration of half-maximal effect.

This test can be described thus: Cell Viability - SH-SY5Y (AID 544).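 For viability change, negative = cytotoxic: 0% = DMSO alone and -100% = 100 µM tamoxifen.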 Note: nearly all actives have a fitted effect of over 55% in size. The settings on record: SH-SY5Y neuroblastoma cell viability; viability change, negative = cytotoxic: at 92.2 µM (top of the series). The source says: NIH Chemical Genomics Center [NCGC]
NIH Molecular Libraries Screening Centers Network [MLSCN]
National Institutes of Environmental Health Sciences [NIEHS]
National Toxicology Program [NTP]
We have developed a 1536-well cell-based assay for quantitative high throughput screening (qHTS) against a number of cell lines to determine in vitro cytotoxicity of small molecules. This particular assay uses the SH-SY5Y cell line which is derived from human neuroblastoma.
NCGC Assay Protocol Summary:
The CellTiter-Glo luminescent cell viability assay (Promega) is a homogeneous method to measure the number of viable cells in culture. The end point readout of this assay is based on quantitation of intracellular ATP, an indicator of metabolic activity, using the luciferase reaction. Luciferase catalyzes the oxidation of beetle Luciferin to oxyluciferin and light in the presence of ATP. The luminescent signal is proportional to amount of ATP present.
Using the CellTiter-Glo luminescent cell viability assay, the amount of cellular ATP was measured in the SH-SY5Y cell line with complete culture medium following compound treatment for 40 hours. The assay was performed in opaque white Kalypsys 1536-well plates. In the screen, tamoxifen and doxorubicin were used as positive controls. Library compounds were measured for their ability to cause acute toxicity in the cell line, as reflected by a decrease in intracellular ATP levels, in a concentration-dependent manner. […] AC50 values were determined from concentration-response data modeled with the standard Hill equation.
qHTS protocol for CellTiter Glo SH-SY5Y cellular assay
[Step] [Parameter] [Value] [Description]
1. Reagent; 5 uL; 1500 SH-SY5Y cells/well
2. Time; 5 hr; 37 °C incubation
4. Controls; 23 nL; Tamoxifen 0.34 uM to 100 uM & Doxorubicin 0.02 nM to 100 uM
5. Time; 40 hr; 37 °C incubation
6. Reagent; 5 uL; CellTiter Glo reagent
7. Time; 20 min; Room Temperature
8. Detection; Luminescence; Viewlux plate reader
Keywords: cell viability, cytotoxicity, SH-SY5Y cell line, luminescence, NTPHTS, NTPHTS_NCGC, NIEHS, EPA, DSSTox, MLSMR, MLSCN, NIH Roadmap, qHTS, NCGC
For `[CH3][Hg][Cl]`, the Potency is 2.51 µM (active).
Still for that read-out and setting: for `c1ccc2cc3c(cc2c1)-c1cccc2cccc-3c12` the value was “inactive”.
Take `O=[N+]([O-])C(Br)Br`: the viability change, negative = cytotoxic is -98.3% (active).
On to `C[C@@H]1CC[C@@]2(OC1)O[C@H]1[C@@H](O)[C@H]3[C@@H]4CC[C@H]5C[C@@H](O[C@@H]6O[C@H](CO)[C@H](O[C@@H]7O[C@H](CO)[C@@H](O)[C@H](O[C@@H]8OC[C@@H](O)[C@H](O)[C@H]8O)[C@H]7O[C@@H]7O[C@H](CO)[C@@H](O)[C@H](O[C@@H]8O[C@H](CO)[C@@H](O)[C@H](O)[C@H]8O)[C@H]7O)[C@H](O)[C@H]6O)[C@H](O)C[C@]5(C)[C@H]4CC[C@]3(C)[C@H]1[C@@H]2C`, for which the Potency was 15.8 µM (active).
Consider `COP(=O)(OC)O/C(=C\Cl)c1cc(Cl)c(Cl)cc1Cl`, for which the viability change, negative = cytotoxic is -89.6% (active).
With `O=C(CCl)c1ccccc1`, the Potency is 7.94 µM (active).
Same read-out and setting: for `N#CC(Cl)Cl` the value was “inactive”; for `C#CCO`, “inactive”; for `CCCCCCCCn1sccc1=O`, 3.98 µM (active).
Turning to `OC(c1ccc(Cl)cc1)(c1ccc(Cl)cc1)C(Cl)(Cl)Cl`, the Potency result is “inactive”.
Still for that read-out and setting: the figure for `Clc1ccc(C(c2ccc(Cl)cc2)C(Cl)Cl)cc1` is 31.6 µM (active); for `FC(F)(F)c1ccc(Cl)cc1` it is “inactive”; for `Nc1ccccc1C(=O)OCCc1ccccc1` it is “inactive”.
For `O=C1C2(Cl)C3(Cl)C4(Cl)C(Cl)(Cl)C5(Cl)C3(Cl)C1(Cl)C5(Cl)C24Cl` (stereo unspecified), the viability change, negative = cytotoxic is -93.4% (active) and the Potency was 31.6 µM (active).
`O=C(O)C1C(C(=O)O)C2(Cl)C(Cl)=C(Cl)C1(Cl)C2(Cl)Cl` (stereo unspecified): the Potency result is “inactive”.
On the same count and under the same terms, the figure for `CN(C)c1ccc(N=O)cc1` is 1.26 µM (active).
Turning to `N#CSCSC#N`, the Potency is 1 µM (active).
For `ClC1=C(Cl)C2(Cl)C3C(Cl)C(Cl)CC3C1(Cl)C2(Cl)Cl` (stereo unspecified), the viability change, negative = cytotoxic was -97.5% (active).
As for `CC(C)CC(C)Nc1ccc(Nc2ccccc2)cc1` (stereo unspecified), the Potency was 25.1 µM (active).
On the same count and under the same terms, the entry for `C(=NC1CCCCC1)=NC1CCCCC1` is “inactive”.
